According to PubChem BioAssay (NCI):
This is part of a sample that, as a whole, favours compounds with a hit. Of some 79,000 tested, about 15% had one in any assay. Rule as the data show it: active = growth inhibition above about 70%; inactive = the rest.

Legend:
[1] = NCI Yeast Anticancer Drug Screen. Data for the rad50 strain (AID 155);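 also: 0% = growth of vehicle-only cultures of the same strain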; details: S. cerevisiae rad50 strain growth inhibition; at 50.0 µM; active compounds read high
In short: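 Inhibition values express reduced yeast growth in compound-treated cultures relative to vehicle-treated controls.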

[2] = NCI Yeast Anticancer Drug Screen. Data for the mec2-1 strain (AID 157); details: S. cerevisiae mec2-1 strain, at 50.0 µM, active compounds read high
In short: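 Growth inhibition is read against vehicle-treated controls after compound exposure of the mec2-1 yeast strain, which is defective in DNA damage repair or cell cycle control.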

[3] = NCI Yeast Anticancer Drug Screen. Data for the sgs1 mgt1 strain (AID 161);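 also: 0% = growth of cultures given vehicle only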; details: S. cerevisiae sgs1 mgt1 strain, at 50.0 µM, active compounds read high
In short: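 This yeast growth screen uses a strain with defined DNA-repair lesions; compound-treated growth is compared with vehicle-treated growth.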

[4] = NCI Yeast Anticancer Drug Screen. Data for the cln2 rad14 strain (AID 165);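 also: 0% = growth equal to vehicle treated cultures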; details: S. cerevisiae cln2 rad14 strain, at 50.0 µM, active compounds read high
In short: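 Growth inhibition, relative to vehicle-treated controls, is the read-out. The test organism is a yeast strain with defined genetic alterations, cln2 rad14.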

[5] = NCI Yeast Anticancer Drug Screen. Data for the bub3 strain (AID 167); details: S. cerevisiae bub3 mutant strain, at 50.0 µM, active compounds read high
In short: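 Steps: expose the mutant yeast strain to compound; grow alongside vehicle-treated cultures; measure growth; express inhibition against the vehicle cultures.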

[6] = NCI Yeast Anticancer Drug Screen. Data for the mlh1 rad18 strain (AID 175); details: S. cerevisiae mlh1 rad18 strain growth inhibition; at 50.0 µM; active compounds read high
In short: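 Cells of a genetically altered yeast strain, deficient in DNA damage repair, were treated with compound. Their growth was then compared with that of vehicle-treated cultures to give inhibition.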

Measured: growth inhibition

C[N+](C)(C)CCC(=O)N1C/C(=C\c2ccccc2)C(=O)/C(=C/c2ccccc2)C1
inactive: [1] -35.6% | [2] -15.2% | [3] -34.1% | [4] 8.75% | [5] -15.7% | [6] -34.8%

Nc1ccc(C(=O)Nc2ccc3c(O)cc(S(=O)(=O)O)cc3c2)cc1
inactive: [1] 23.2% | [2] 5.55% | [3] 2.65% | [4] -6.5% | [5] -10.5% | [6] 8.6%

Fc1ccc(NC(=S)Nc2ccc(F)cc2)cc1
inactive: [1] -19.4% | [2] -5.8% | [3] -10.7% | [4] -6.65% | [5] 15.1% | [6] 3.4%

C[Si](C)(C)CN=P(c1ccccc1)(c1ccccc1)c1ccccc1
inactive: [1] -29.6% | [2] -12.4% | [3] -19.2% | [4] 17.4% | [5] 3.7% | [6] -4.8%

C[n+]1nnn(/N=C\c2ccccc2)c1N
inactive: [1] -3.55% | [2] 11.8% | [3] 10.1% | [4] -0.95% | [5] 8.75% | [6] 11.6%

CC(C)N(CC(=O)O)CC(=O)O
inactive: [1] -0.95% | [2] -13.4% | [3] -21.1% | [4] -5% | [5] -22.9% | [6] -16.4%

O=C1c2ccccc2CN1c1ccc(O)cc1
inactive: [1] 5.65% | [2] 1.5% | [3] -14.8% | [4] 20.9% | [5] -1.2% | [6] 16.9%

COC(=O)c1cccc2c1-c1ccccc1C2=O
inactive: [1] 9.25% | [2] 11.9% | [3] -18.4% | [4] 5% | [5] 14% | [6] 11.6%

CC(C)NC(=O)C1CC2C=CC1C2 (stereo unspecified)
inactive: [1] 7.7% | [2] 1.3% | [3] 1.75% | [4] 3.25% | [5] -9.85% | [6] 14.8%

CCCCNC(=O)c1ccccc1C
inactive: [1] 4.8% | [2] 4.7% | [3] -6.7% | [4] -34.9% | [5] 2.25% | [6] 1.35%

N=C(N)SCCC(=O)CCSC(=N)N
inactive: [1] 27.9% | [2] 18.6% | [3] 33.6% | [4] 32.2% | [5] 15.6% | [6] -2.75%

CCOC(=O)c1ccc(NCc2ccc3oc(=O)c(-c4ccccc4)nc3c2)cc1
inactive: [1] -14.7% | [2] -16.6% | [3] -12.8% | [4] 22.2% | [5] -17.7% | [6] -17.4%

O=[N+]([O-])c1ccc(CS(=O)(=O)c2cccs2)o1
inactive: [1] 39% | [2] 12.8% | [3] 19.1% | [4] -6.25% | [5] 19.5% | [6] 16.6%

COC(=O)C(Cc1ccccc1)NC(=O)C(CCC(=O)OCc1ccccc1)NC(=O)OC(C)(C)C (stereo unspecified)
inactive: [1] 30.9% | [2] 8.55% | [3] 19.8% | [4] 19.9% | [5] 31.4% | [6] 22%

O=NN(CC(=O)O)c1ccc2ccccc2c1
inactive: [1] 2.55% | [2] -7.3% | [3] 13.8% | [4] -39.5% | [5] -14.9% | [6] -2.85%

[N-]=[N+]=C(C(=O)N1CCCC1=O)S(=O)(=O)c1ccccc1
inactive: [1] -17.3% | [2] -12.4% | [3] -17.9% | [4] 5.45% | [5] -14.4% | [6] 2.45%

N#Cc1ccc(OC(=O)Nc2ccccc2C(F)(F)F)cc1
inactive: [1] 2.4% | [2] -18.9% | [3] -5.2% | [4] -2.1% | [5] -14.9% | [6] -0.85%

O=[N+]([O-])c1ccc(-c2nc3ncncc3[nH]2)cc1
inactive: [1] 13.2% | [2] -3.25% | [3] -0.75% | [4] 13.1% | [5] 5.05% | [6] 7.25%

CS(=O)(=O)Oc1ccc2cc(Br)ccc2c1
inactive: [1] 13.6% | [2] -5.35% | [3] -0.3% | [4] 4.25% | [5] 31.4% | [6] 9.75%

O=C(O)C#Cc1ccccc1[N+](=O)[O-]
inactive: [1] 21.1% | [2] 25.1% | [3] 11.3% | [4] -15.4% | [5] 14.9% | [6] 9.35%

O=COCCCc1ccccc1
inactive: [1] 15.8% | [2] -1.85% | [3] 11.8% | [4] -5.2% | [5] 3.15% | [6] -23.7%

Cc1c[nH]c(=O)n(CC(=O)C2(O)CCC3C4CCC5=CC(=O)CCC5(C)C4CCC32C)c1=O (stereo unspecified)
inactive: [1] 5.25% | [2] -4.45% | [3] -10.9% | [4] 13.2% | [5] -0.55% | [6] -1.35%

O=C1NCCCCC1CC/C=C/c1ccccc1 (stereo unspecified)
inactive: [1] -13.7% | [2] -23.2% | [3] -3.7% | [4] -9.6% | [5] 32.5% | [6] -5.85%

CCOC(=O)Cc1csc(N=Nc2c(O)[nH]c3ccccc23)n1
inactive: [1] -2.55% | [2] -12.8% | [3] 10.6% | [4] 7.9% | [5] 5.85% | [6] 17.6%

COc1ccc(S(=O)(=O)N/N=C/c2cc(I)cc([N+](=O)[O-])c2O)cc1OC
inactive: [1] 35% | [2] 22.1% | [3] 17.1% | [4] 4.95% | [5] -3.75% | [6] 38%

CCOP(=O)(OCC)/C(C#N)=C/c1cnc(-c2ccccc2)[nH]1
inactive: [1] -38% | [2] -4.85% | [3] -32.8% | [4] 16.1% | [5] 13.4% | [6] -34%

COc1ccc(OC)c2c(C(C)=O)cccc12
inactive: [1] -35% | [2] -42.1% | [3] -4.2% | [4] -12.8% | [5] -17.2% | [6] -21.7%

COc1cc(NCCCCCNC(C)C)c2ncccc2c1
inactive: [1] 48.9% | [2] 20.2% | [3] 35.3% | [4] 27.9% | [5] 35.6% | [6] 54%

OCc1ccccc1F
inactive: [1] -42.4% | [2] -34% | [3] -20.6% | [4] -15.3% | [5] -15.1% | [6] -36.2%

COC1OC(CO)C(O)C(NC(=O)[C@H](Cc2ccc(O)cc2)NC(=O)OCc2ccccc2)C1O (stereo partly specified)
inactive: [1] 8.6% | [2] -3.75% | [3] 3.2% | [4] -6.05% | [5] -0.5% | [6] 7.1%

O=C(O)c1c2c(nc3ccccc13)Cc1ccccc1-2
inactive: [1] 1% | [2] -0.75% | [3] 10.1% | [4] -0.2% | [5] 17.3% | [6] -39.8%

C(=C1\CCC/C(=C/c2ccccc2)C1=NNc1ccccc1)/c1ccccc1
inactive: [1] 19.7% | [2] 2.35% | [3] 6.45% | [4] 18.1% | [5] 11% | [6] 24.1%

NC(=O)Nc1cccc(C(=O)O)c1C(=O)O
inactive: [1] -29.4% | [2] -13.2% | [3] -18.1% | [4] -33.6% | [5] -13.1% | [6] -28.4%

COc1ccc(Cc2ccc(OC)c3ccccc23)c2ccccc12
inactive: [1] 9.65% | [2] -2.45% | [3] 4.3% | [4] -30.9% | [5] 15.2% | [6] -5.25%

CCC1(C#N)OC1C (stereo unspecified)
inactive: [1] 26.9% | [2] -24.1% | [3] 23.1% | [4] 10.8% | [5] 5.15% | [6] 27.4%

CCC(=O)C1CCCCN1 (stereo unspecified)
inactive: [1] 10.7% | [2] 17.1% | [3] -11.1% | [4] -48.4% | [5] -3.15% | [6] 3%

CC1CCCC2(C)CCC(=O)C=C12 (stereo unspecified)
inactive: [1] -2% | [2] 6.75% | [3] -12.5% | [4] -13.8% | [5] -1.95% | [6] -20.5%

CCc1cn(O)c(C)cc1=N
inactive: [1] 25.3% | [2] 11.1% | [3] 6.15% | [4] 5.8% | [5] 12% | [6] 21.1%

NC(=O)c1ccccc1NC(=O)C(=O)Cc1nc2ccccc2[nH]c1=O
inactive: [1] -2.55% | [2] -1.55% | [3] 11.7% | [4] 12.7% | [5] 1.25% | [6] 6.15%

CN=C(NC#N)NCc1ccccc1
inactive: [1] 7.05% | [2] 7.35% | [3] -2.6% | [4] 10.1% | [5] 20.8% | [6] 8.45%

Cc1c2ccccc2nc(CSc2n[nH]c(=S)s2)[n+]1[O-]
inactive: [1] -8.55% | [2] 18.6% | [3] 8% | [4] -44.5% | [5] 8.5% | [6] 20%
